{"source": "PubChem BioAssay AID602452", "about": "(National Center for Advancing Translational Sciences (NCATS), 2012)", "note": "Calls of active or inactive are those of the source. How the calls were made is not given here."}
{"assay": "qHTS Assay for Inhibitors of Influenza NS1 Protein Function: SAR Using NS1 and pYES strains", "conditions": "yeast NS1-expressing strain growth, OD at 60 h; stronger effect = higher value", "text": "(§1) Influenza is a world-wide public health problem and emerging forms of the virus have the potential to cause a pandemic of equal or greater magnitude to the outbreaks recorded in 1918, 1957 or 1968. Vaccine development is proceeding and there also exist two classes of anti-influenza compounds. However these therapeutic modalities are neither fully effective nor widely enough available to fulfill global needs. In addition their potential usefulness against newly emergent strains is not known. Efforts are needed to develop novel agents against influenza virus, including broad-spectrum agents. Identification of small molecules that inhibit NS1 function either directly or by interfering with specific cellular pathways may be a key to increasing our defense against the virus.\n(§2) We have miniaturized and optimized a cell based assay in which NS1 from influenza A is expressed in the budding yeast S. cerevisiae. NS1 is a multi-functional protein that counters the host innate immune response and facilitates viral versus cellular gene expression. Expression of NS1 causes a pronounced slow growth phenotype in yeast due to its intrinsic molecular activities. Small molecules that suppress the slow growth phenotype can be identified by a straightforward growth recovery assay using optical density (OD) as the measurement. The same yeast strain not expressing NS1 was used as positive control in the yeast growth recovery assay.\n(§3) Hits resulting from the primary screen and other follow-up screens, were tested using the same yeast strain that was used in the primary assay (NS1) but as control, were compared to a strain that lacks NS1 (pYES).\n(§4) NIH Chemical Genomics Center [NCGC]\n(§5) NIH Molecular Libraries Probe Centers Network [MLPCN]\n(§6) Assay Submitter (PI): Daniel Engel, University of Virgina\n(§7) Strain 9526-6-2 (MATa his3Delta1 leu2Delta0 lys2Delta0 ura3Delta0 pdr1::KanMX4 pdr3::KanMX4) was a gift from Dan Burke. It was derived by tetrad dissection from two parent strains that had been modified by one step gene replacements. The pdr1::KanMX4 was constructed in BY4741 (MATa his3Delta1 leu2Delta0 met15Delta0 ura3Delta0) and the pdr3::KanMX4 was constructed in BY4742 (MATalpha his3Delta1 leu2Delta0 met15Delta0 ura3Delta0). PCR-mediated one-step gene replacements, matings and tetrad dissections were performed as described previously.[i] The strain 9526-6-2/pYES-NS1 was generated by transformation of 9526-6-2 with the plasmid pYES-NS1 and maintained on synthetic complete medium (SC) lacking uracil. For growth experiments and library screening, a single transformed colony was grown overnight, and the cell number was determined by using a Coulter counter (Beckman Coulter Corp.). The cells were diluted to 5 x 10^5 cells/mL in SC lacking uracil and containing raffinose and 2% galactose. A portion of this culture was added to preplated test compounds such that the final dimethyl sulfoxide (DMSO) concentration was 1%. Optical density readings at 600 nm (OD600) were taken using a Thermomax microplate reader (Molecular Devices)."}
{"smiles": "COc1cc(-c2ccnc3c2c(C)nn3-c2ccc(C(F)(F)F)cc2)ccc1O", "OD (growth)": "0.46 (active)"}
{"smiles": "Cc1ccc(-n2nc(C)c3c(-c4ccc(O)c(O)c4)c(C#N)c(N)nc32)cc1C", "OD (growth)": "0.515 (active)"}
{"smiles": "COc1cc(-c2c(C#N)c(N)nc3c2c(C)nn3-c2ccc(F)cc2)ccc1O", "OD (growth)": "0.396 (active)"}
{"smiles": "COc1cc(-c2ccnc3c2c(C)nn3-c2cccc(C(F)(F)F)c2)ccc1O", "OD (growth)": "0.366 (active)"}
{"smiles": "Cc1nn(-c2ccc(Cl)cc2)c2nc(N)c(C#N)c(-c3ccc(O)c(O)c3)c12", "OD (growth)": "0.384 (active)"}
{"assay": "qHTS Assay for Inhibitors of Influenza NS1 Protein Function: SAR Using NS1 and pYES strains", "conditions": "yeast NS1-expressing strain growth, OD at 60 h; measured here: pYES control strain growth; stronger effect = higher value", "text": "as §1, §2, §3, §4, §5, §6, §7"}
{"smiles": "COc1cc(-c2ccnc3c2c(C)nn3-c2ccc(C(F)(F)F)cc2)ccc1O", "OD (growth)": 0.56}
{"smiles": "Cc1ccc(-n2nc(C)c3c(-c4ccc(O)c(O)c4)c(C#N)c(N)nc32)cc1C", "OD (growth)": 0.536}
{"smiles": "COc1cc(-c2c(C#N)c(N)nc3c2c(C)nn3-c2ccc(F)cc2)ccc1O", "OD (growth)": 0.591}
{"smiles": "COc1cc(-c2ccnc3c2c(C)nn3-c2cccc(C(F)(F)F)c2)ccc1O", "OD (growth)": 0.551}
{"smiles": "Cc1nn(-c2ccc(Cl)cc2)c2nc(N)c(C#N)c(-c3ccc(O)c(O)c3)c12", "OD (growth)": 0.572}
